Experiments:
Assay in all cases: PBM; 200 nM protein, PBS
Conditions in all cases: dsDNA, one strand shown
[1] = biological target: HESX1 (Homo sapiens, UniProt Q9UBX0 95-180, R165K)
[2] = biological target: SHOX (Homo sapiens, UniProt O15266 103-189)
[3] = biological target: ALX4 (Homo sapiens, UniProt Q9H161 200-286, Q225E)
[4] = biological target: HESX1 (Homo sapiens, UniProt Q9UBX0 95-180)
[5] = biological target: MSX2 (Homo sapiens, UniProt P35548 130-214, R199I)
[6] = biological target: ALX1 (Homo sapiens, UniProt Q15699 118-204, L144V)
Sequence of ALX1 (Homo sapiens, UniProt Q15699 118-204, L144V) (Q15699 118-204 L144V): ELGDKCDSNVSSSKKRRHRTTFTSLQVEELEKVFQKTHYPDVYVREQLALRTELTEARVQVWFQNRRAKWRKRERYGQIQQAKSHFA

[7] = biological target: ALX3 (Homo sapiens, UniProt O95076 139-225, N203Q)
Sequence of ALX3 (Homo sapiens, UniProt O95076 139-225, N203Q) (O95076 139-225 N203Q): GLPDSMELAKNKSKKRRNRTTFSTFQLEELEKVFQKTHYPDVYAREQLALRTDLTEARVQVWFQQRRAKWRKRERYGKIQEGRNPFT

[8] = biological target: SHOX (Homo sapiens, UniProt O15266 103-189, R173C)
Sequence of SHOX (Homo sapiens, UniProt O15266 103-189, R173C) (O15266 103-189 R173C): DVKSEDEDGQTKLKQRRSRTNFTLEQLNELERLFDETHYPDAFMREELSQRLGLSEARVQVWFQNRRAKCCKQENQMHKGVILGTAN

[9] = biological target: ALX1 (Homo sapiens, UniProt Q15699 118-204, L144R)
Sequence of ALX1 (Homo sapiens, UniProt Q15699 118-204, L144R) (Q15699 118-204 L144R): as the sequence (Q15699 118-204 L144V) above, with V27R counted along it

[10] = biological target: ALX3 (Homo sapiens, UniProt O95076 139-225)
Sequence of ALX3 (Homo sapiens, UniProt O95076 139-225) (O95076 139-225): as the sequence (O95076 139-225 N203Q) above, with Q65N counted along it

[11] = biological target: PROP1 (Homo sapiens, UniProt O75360 56-141)
Sequence of PROP1 (Homo sapiens, UniProt O75360 56-141) (O75360 56-141): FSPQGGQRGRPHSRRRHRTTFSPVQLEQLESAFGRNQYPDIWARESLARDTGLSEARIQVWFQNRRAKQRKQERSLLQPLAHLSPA

[12] = biological target: HESX1 (Homo sapiens, UniProt Q9UBX0 95-180, R109Q)
Sequence of HESX1 (Homo sapiens, UniProt Q9UBX0 95-180, R109Q) (Q9UBX0 95-180 R109Q): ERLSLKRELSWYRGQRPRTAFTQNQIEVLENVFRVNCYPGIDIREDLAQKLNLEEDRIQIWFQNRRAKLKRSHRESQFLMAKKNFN

[13] = biological target: PROP1 (Homo sapiens, UniProt O75360 56-141, R99H)
Sequence of PROP1 (Homo sapiens, UniProt O75360 56-141, R99H) (O75360 56-141 R99H): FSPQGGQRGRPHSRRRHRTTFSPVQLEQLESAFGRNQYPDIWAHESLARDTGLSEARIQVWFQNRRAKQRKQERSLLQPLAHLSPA

[14] = biological target: ALX3 (Homo sapiens, UniProt O95076 139-225, L168Q)
Sequence of ALX3 (Homo sapiens, UniProt O95076 139-225, L168Q) (O95076 139-225 L168Q): as the sequence (O95076 139-225 N203Q) above, with L30Q, Q65N counted along it

[15] = biological target: HESX1 (Homo sapiens, UniProt Q9UBX0 95-180, P111T)
Sequence of HESX1 (Homo sapiens, UniProt Q9UBX0 95-180, P111T) (Q9UBX0 95-180 P111T): as the sequence (Q9UBX0 95-180 R109Q) above, with Q15R, P17T counted along it

[16] = biological target: ALX3 (Homo sapiens, UniProt O95076 139-225, L168V)
Sequence of ALX3 (Homo sapiens, UniProt O95076 139-225, L168V) (O95076 139-225 L168V): as the sequence (O95076 139-225 N203Q) above, with L30V, Q65N counted along it

[17] = biological target: PROP1 (Homo sapiens, UniProt O75360 56-141, F88S)
Sequence of PROP1 (Homo sapiens, UniProt O75360 56-141, F88S) (O75360 56-141 F88S): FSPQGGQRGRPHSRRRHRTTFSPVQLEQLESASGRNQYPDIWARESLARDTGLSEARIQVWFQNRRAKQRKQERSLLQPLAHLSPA

[18] = biological target: HESX1 (Homo sapiens, UniProt Q9UBX0 95-180, F115L)
Sequence of HESX1 (Homo sapiens, UniProt Q9UBX0 95-180, F115L) (Q9UBX0 95-180 F115L): as the sequence (Q9UBX0 95-180 R109Q) above, with Q15R, F21L counted along it

[19] = biological target: ALX1 (Homo sapiens, UniProt Q15699 118-204)
Sequence of ALX1 (Homo sapiens, UniProt Q15699 118-204) (Q15699 118-204): as the sequence (Q15699 118-204 L144V) above, with V27L counted along it

[20] = biological target: ALX3 (Homo sapiens, UniProt O95076 139-225, N203S)
Sequence of ALX3 (Homo sapiens, UniProt O95076 139-225, N203S) (O95076 139-225 N203S): as the sequence (O95076 139-225 N203Q) above, with Q65S counted along it

Sequence of HESX1 (Homo sapiens, UniProt Q9UBX0 95-180) (Q9UBX0 95-180): as the sequence (Q9UBX0 95-180 R109Q) above, with Q15R counted along it
Sequence of MSX2 (P35548 130-214 R199I): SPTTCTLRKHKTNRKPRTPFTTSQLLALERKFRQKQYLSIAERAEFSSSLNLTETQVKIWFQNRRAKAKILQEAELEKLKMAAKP
Sequence of SHOX (Homo sapiens, UniProt O15266 103-189) (O15266 103-189): as the sequence (O15266 103-189 R173C) above, with C71R counted along it
Sequence of HESX1 (Homo sapiens, UniProt Q9UBX0 95-180, R165K) (Q9UBX0 95-180 R165K): as the sequence (Q9UBX0 95-180 R109Q) above, with Q15R, R71K counted along it
Sequence of ALX4 (Q9H161 200-286 Q225E): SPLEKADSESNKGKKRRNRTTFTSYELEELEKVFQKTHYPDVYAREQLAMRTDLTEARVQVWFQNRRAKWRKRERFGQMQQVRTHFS

Sequence | binding signal [1] | binding signal [2] | binding signal [3] | binding signal [4] | binding signal [5] | binding signal [6] | binding signal [7] | binding signal [8] | binding signal [9] | binding signal [10] | binding signal [11] | binding signal [12] | binding signal [13] | binding signal [14] | binding signal [15] | binding signal [16] | binding signal [17] | binding signal [18] | binding signal [19] | binding signal [20]
GCAATTAA | 12.6 upbm affinity estimate (log intensity, higher = more binding, comparable within an allelic series) | 12.1 upbm affinity estimate (log intensity, higher = more binding, comparable within an allelic series) | 13.3 upbm affinity estimate (log intensity, higher = more binding, comparable within an allelic series) | 12.7 upbm affinity estimate (log intensity, higher = more binding, comparable within an allelic series) | 13.2 upbm affinity estimate (log intensity, higher = more binding, comparable within an allelic series) | 11.6 upbm affinity estimate (log intensity, higher = more binding, comparable within an allelic series) | 8.37 upbm affinity estimate (log intensity, higher = more binding, comparable within an allelic series) | 9.65 upbm affinity estimate (log intensity, higher = more binding, comparable within an allelic series) | 11.3 upbm affinity estimate (log intensity, higher = more binding, comparable within an allelic series) | 12.4 upbm affinity estimate (log intensity, higher = more binding, comparable within an allelic series) | 11.5 upbm affinity estimate (log intensity, higher = more binding, comparable within an allelic series) | 9.34 upbm affinity estimate (log intensity, higher = more binding, comparable within an allelic series) | 11.6 upbm affinity estimate (log intensity, higher = more binding, comparable within an allelic series) | 10.7 upbm affinity estimate (log intensity, higher = more binding, comparable within an allelic series) | 11.2 upbm affinity estimate (log intensity, higher = more binding, comparable within an allelic series) | 10.2 upbm affinity estimate (log intensity, higher = more binding, comparable within an allelic series) | 7.72 upbm affinity estimate (log intensity, higher = more binding, comparable within an allelic series) | 7.72 upbm affinity estimate (log intensity, higher = more binding, comparable within an allelic series) | 12.2 upbm affinity estimate (log intensity, higher = more binding, comparable within an allelic series) | 8.51 upbm affinity estimate (log intensity, higher = more binding, comparable within an allelic series)
GTTAATTA | 13.7 upbm affinity estimate (log intensity, higher = more binding, comparable within an allelic series) | 13.1 upbm affinity estimate (log intensity, higher = more binding, comparable within an allelic series) | 14.5 upbm affinity estimate (log intensity, higher = more binding, comparable within an allelic series) | 13.6 upbm affinity estimate (log intensity, higher = more binding, comparable within an allelic series) | 13.1 upbm affinity estimate (log intensity, higher = more binding, comparable within an allelic series) | 12.3 upbm affinity estimate (log intensity, higher = more binding, comparable within an allelic series) | 8.67 upbm affinity estimate (log intensity, higher = more binding, comparable within an allelic series) | 10.7 upbm affinity estimate (log intensity, higher = more binding, comparable within an allelic series) | 12 upbm affinity estimate (log intensity, higher = more binding, comparable within an allelic series) | 13 upbm affinity estimate (log intensity, higher = more binding, comparable within an allelic series) | 12.1 upbm affinity estimate (log intensity, higher = more binding, comparable within an allelic series) | 10.5 upbm affinity estimate (log intensity, higher = more binding, comparable within an allelic series) | 12.1 upbm affinity estimate (log intensity, higher = more binding, comparable within an allelic series) | 11.5 upbm affinity estimate (log intensity, higher = more binding, comparable within an allelic series) | 12.3 upbm affinity estimate (log intensity, higher = more binding, comparable within an allelic series) | 11.2 upbm affinity estimate (log intensity, higher = more binding, comparable within an allelic series) | 8.2 upbm affinity estimate (log intensity, higher = more binding, comparable within an allelic series) | 8.41 upbm affinity estimate (log intensity, higher = more binding, comparable within an allelic series) | 13 upbm affinity estimate (log intensity, higher = more binding, comparable within an allelic series) | 8.84 upbm affinity estimate (log intensity, higher = more binding, comparable within an allelic series)
ATTAATGA | 11.4 upbm affinity estimate (log intensity, higher = more binding, comparable within an allelic series) | 11.5 upbm affinity estimate (log intensity, higher = more binding, comparable within an allelic series) | 12.8 upbm affinity estimate (log intensity, higher = more binding, comparable within an allelic series) |  |  | 11.6 upbm affinity estimate (log intensity, higher = more binding, comparable within an allelic series) | 8.5 upbm affinity estimate (log intensity, higher = more binding, comparable within an allelic series) | 9.51 upbm affinity estimate (log intensity, higher = more binding, comparable within an allelic series) | 11.4 upbm affinity estimate (log intensity, higher = more binding, comparable within an allelic series) | 12.3 upbm affinity estimate (log intensity, higher = more binding, comparable within an allelic series) | 11.2 upbm affinity estimate (log intensity, higher = more binding, comparable within an allelic series) | 8.79 upbm affinity estimate (log intensity, higher = more binding, comparable within an allelic series) | 10.9 upbm affinity estimate (log intensity, higher = more binding, comparable within an allelic series) | 10.3 upbm affinity estimate (log intensity, higher = more binding, comparable within an allelic series) |  | 9.84 upbm affinity estimate (log intensity, higher = more binding, comparable within an allelic series) | 7.87 upbm affinity estimate (log intensity, higher = more binding, comparable within an allelic series) | 7.87 upbm affinity estimate (log intensity, higher = more binding, comparable within an allelic series) | 12.2 upbm affinity estimate (log intensity, higher = more binding, comparable within an allelic series) | 8.58 upbm affinity estimate (log intensity, higher = more binding, comparable within an allelic series)
CGTAATTA | 12.6 upbm affinity estimate (log intensity, higher = more binding, comparable within an allelic series) | 12.4 upbm affinity estimate (log intensity, higher = more binding, comparable within an allelic series) | 13.5 upbm affinity estimate (log intensity, higher = more binding, comparable within an allelic series) | 12.6 upbm affinity estimate (log intensity, higher = more binding, comparable within an allelic series) | 12.9 upbm affinity estimate (log intensity, higher = more binding, comparable within an allelic series) | 12 upbm affinity estimate (log intensity, higher = more binding, comparable within an allelic series) | 8.47 upbm affinity estimate (log intensity, higher = more binding, comparable within an allelic series) | 9.89 upbm affinity estimate (log intensity, higher = more binding, comparable within an allelic series) | 11.7 upbm affinity estimate (log intensity, higher = more binding, comparable within an allelic series) | 12.7 upbm affinity estimate (log intensity, higher = more binding, comparable within an allelic series) | 11.6 upbm affinity estimate (log intensity, higher = more binding, comparable within an allelic series) | 9.06 upbm affinity estimate (log intensity, higher = more binding, comparable within an allelic series) | 11.5 upbm affinity estimate (log intensity, higher = more binding, comparable within an allelic series) | 10.7 upbm affinity estimate (log intensity, higher = more binding, comparable within an allelic series) | 11.1 upbm affinity estimate (log intensity, higher = more binding, comparable within an allelic series) | 10.2 upbm affinity estimate (log intensity, higher = more binding, comparable within an allelic series) | 7.88 upbm affinity estimate (log intensity, higher = more binding, comparable within an allelic series) | 7.77 upbm affinity estimate (log intensity, higher = more binding, comparable within an allelic series) | 12.7 upbm affinity estimate (log intensity, higher = more binding, comparable within an allelic series) | 8.56 upbm affinity estimate (log intensity, higher = more binding, comparable within an allelic series)
